Screening data: PubChem, National Center for Advancing Translational Sciences (NCATS)
In the library only some 4% were active in any assay of this set; here they are far more common.
D1 antagonist: human D1 dopamine receptor antagonism; HEK293 TREx D1 cells, calcium flux, dopamine EC80; stronger effect = lower value; activity change, negative = inhibition, % at 10 µM; P21728; hit rate 3.2% among 360,000; AID 504652; in the data active means activity change below about -30%; further: on the % scale 0 is the no-effect control and ±100 the full control effect
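After overnight tetracycline induction at 30 C, force-coupled D1 HEK293 cells took up a no-wash calcium dye at room temperature. Compounds were added and monitored 180 s, and the response to EC80 dopamine was then recorded.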
D1 potentiator: human D1 dopamine receptor positive modulation | HEK293 TREx D1 cells, calcium flux, dopamine EC20 potentiation | hit rate 0.036% among 360,000 | potentiation, % at 10 µM | P21728; in the data active means potentiation above about 30%; further: 0% is about no effect
Glioma ERSR ind: ER stress response induction in glioma. AID 602332. Potency, µM, without a hit: at the top dose activation, hits mostly activators. U87-MG GRP78 promoter luciferase reporter, 16 h. hit rate 0.02% among 420,000; further: potency means the concentration at half of the fitted maximal effect; series mostly up to about 76 µM; % of control where 0% means no effect; nearly all actives have a fitted effect of over 35% in size
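Stably transfected U87-MG human glioma cells carrying a GRP78-based luminescent sensor were seeded at 1000 cells/well, pin-dosed with compounds and incubated 16 h. Luciferase reagent was then added, and end-point luminescence was read after 10 min at room temperature.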
TRHR enhancer-1: allosterically enhances the human TRH receptor; hit rate 0.66% among 360,000; TRHR cells, fluo-8 calcium fluorescence, EC20 TRH enhancement; enhancement, % at 2 µM; in the data active means enhancement above about 30%; further: 0% is about no effect
Target sequence (P34981 whole entry, looked up): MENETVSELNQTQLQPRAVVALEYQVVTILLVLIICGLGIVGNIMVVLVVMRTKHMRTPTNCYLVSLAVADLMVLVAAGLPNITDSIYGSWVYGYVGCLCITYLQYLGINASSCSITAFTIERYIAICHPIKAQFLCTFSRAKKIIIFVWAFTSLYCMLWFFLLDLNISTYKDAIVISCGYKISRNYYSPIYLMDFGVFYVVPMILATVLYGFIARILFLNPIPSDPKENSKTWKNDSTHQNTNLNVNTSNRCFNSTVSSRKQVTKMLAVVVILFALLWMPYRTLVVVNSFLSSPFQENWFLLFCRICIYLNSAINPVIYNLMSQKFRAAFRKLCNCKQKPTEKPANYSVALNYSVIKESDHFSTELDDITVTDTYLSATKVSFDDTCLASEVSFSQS
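TRHR-expressing cells loaded with fluo-8 calcium dye were read kinetically (ex 480/em 530) during compound addition, then stimulated with an EC20 of TRH (10 nM final). Enhancement of the Gq-mediated intracellular calcium response was scored.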
D1 agonist: human D1 receptor agonism; P21728; HEK293 T-REx D1 cells, calcium flux, agonist mode; activation, % at 2 µM; hit rate 1% among 360,000; AID 504660; in the data active means activation above about 30%; further: 0% is about no effect
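Inducible HEK293 T-REx D1 cells, force-coupled to calcium signalling, were plated at 4000 cells/well with tetracycline and held overnight at 30 C. After no-wash calcium dye loading, compound-evoked calcium rise over 180 s flagged agonists.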
TRHR agonist-1: agonists of human TRH receptor; P34981; TRHR cells, calcium flux fluo-8, FDSS agonist mode; activation, % at 2 µM; hit rate 0.18% among 360,000; AID 493084; in the data active means activation above about 30%; further: 0% is about no effect
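TRHR-expressing cells loaded with fluo-8 calcium dye; 23 nL library compound pin-transferred, kinetic FDSS fluorescence (Ex 480/Em 530) recorded about 180 s for agonist-induced calcium release, before a 10 nM TRH EC20 addition for potentiator mode.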
TRHR enhancer-2: human TRH receptor allosteric enhancement confirmation | activity change, negative = inhibition, % at 46.1 µM | shares compounds with TRHR enhancer-1 | TRH receptor cell assay, enhancer confirmation qHTS | 970 tested, under 10 active;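 further: compound effect scored on response to added TRH at EC20 of 10 nM; 0% is about no effect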
TRHR agonist-2: confirmation of human TRH receptor agonists; shares compounds with TRHR enhancer-1; TRHR-expressing cells, agonist activation read-out; Potency, µM (titrated, usually from 46.1 µM), without a hit: at the highest dose activation, hits mostly activators; hit rate 8% among 970; AID 493078; further: potency means the concentration at half of the fitted maximal effect; 0% is about no effect; nearly all actives have a fitted effect of over 75% in size
* hit, by the source's call; u = inconclusive; x = no result given. Unless noted, the call rests on the fitted dose curve; in most records, active means well fitted curve in the direction sought with a large enough effect; inconclusive means small, poorly fitted or top-dose-only effect, or another doubt; inactive means no such curve, though single readings can be large; an effect the other way counts as inactive or inconclusive.

SMILES | D1 antagonist | D1 potentiator | Glioma ERSR ind | TRHR enhancer-1 | D1 agonist | TRHR agonist-1 | TRHR enhancer-2 | TRHR agonist-2
N=c1sccn1CC(=O)Nc1ccc(S(N)(=O)=O)cc1 | 4 | -3 | 2% | 54* | 2 | 1 | -1 | 0%
CCN1C(=O)/C(=c2\o/c(=C3\C=Cc4ccccc4N3CC)c(=O)n2CC)SC1=S | 9 | -5 | -4% | 1 | 1 | 0 | x | x
N#Cc1ccccc1OCc1nnc(-c2ccccc2Br)o1 | 19 | 4 | 1% | 44* | 0 | 0 | -18 | 3%
CCOC(=O)c1ccccc1NC(=O)c1cc2c(s1)-c1c(C)cccc1OC2 | 5 | -6 | -6% | 3 | 1 | -1 | x | x
N#CC1=C(N)Oc2cc(O)c(Cl)cc2C1c1cccnc1 (stereo not given) | 7 | 2 | -4% | -1 | 60* | 65* | 5 | u
O=C(CCCOc1ccccc1)Nc1ccc(Cl)c(S(=O)(=O)N2CCOCC2)c1 | x | x | -2% | x | x | x | x | x
COC(=O)c1ccccc1-c1cc(C)cc2c1OC(CNC(=O)c1cnc(C)cn1)C2 (stereo not given) | x | x | 0% | x | x | x | x | x
CCCCN1C(=O)C(O)(c2c[nH]c3ccccc23)c2cc(Br)ccc21 (stereo not given) | 5 | -2 | -3% | -1 | -1 | 1 | x | x
